proKLK7 act – proKLK7 zymogen activators, primary screen, biochemical, fluorescence intensity. purified proKLK7, EDANS-DABCYL substrate fluorescence; 100% is mature enzyme control, 0% vehicle. activation, % at 7 µM. 370,000 tested, 0.9% active. AID 652039, 2013;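 active = activation above the mean of all tested compounds plus 3 SD, computed per campaign excluding outliers beyond control limits, cut at about 13% in these data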
Target sequence (P49862 whole entry, looked up): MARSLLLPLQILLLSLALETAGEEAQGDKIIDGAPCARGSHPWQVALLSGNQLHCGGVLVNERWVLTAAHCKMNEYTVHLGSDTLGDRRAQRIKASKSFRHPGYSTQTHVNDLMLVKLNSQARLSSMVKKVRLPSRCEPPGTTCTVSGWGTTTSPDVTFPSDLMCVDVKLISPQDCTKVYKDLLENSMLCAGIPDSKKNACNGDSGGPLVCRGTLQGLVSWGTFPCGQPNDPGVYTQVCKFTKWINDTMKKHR
Ecoli rRNA inh – reduced GFP signal of wild-type E. coli, primary screen, bacterial rRNA inhibitor project, GFP/RFP fluorescence, OD600, single point. E. coli WT GFP vs humanized-ribosome RFP mutants, 24 h; hits give low values; DMSO median 0, no signal -100. GFP signal change (wild-type ribosome), % (no concentration beside the values). 350,000 tested, 1.6% active. AID 720706, 2013;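 active = significant combined selectivity score with lowered wild-type GFP, culture density cut under 30%, mutant RFP and density less affected; inactive = any of these conditions unmet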
ADAM10 inh – human ADAM10 inhibitors, primary screen, biochemical, QFRET, HTS | Disintegrin and metalloproteinase domain-containing protein 10 (Homo sapiens), O14672 | recombinant ADAM10, EDANS/DABCYL FRET peptide cleavage, 3 h | inhibition, % at 7 µM | 370,000 tested, 0.62% active;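 active = inhibition above a per-campaign cutoff equal to the mean of compounds falling between control-based bounds plus 3 SD, cut at about 20% in these data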;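 note: 0% = DMSO wells while the 100% control is not disclosed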
ADAM17 inh – ADAM17 inhibitors, primary screen, biochemical, QFRET | recombinant ADAM17, EDANS/DABCYL FRET peptide cleavage | inhibition, % at 6.95 µM | 370,000 tested, 0.83% active;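 active = inhibition above the mean of compounds lying between control limits plus 3 SD, set per campaign, cut at about 8.5% in these data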;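 note: 0% = DMSO-only wells as the low control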
FGF22 binding – binders of human FGF22 protein, primary screen, FGF22 synaptogenesis inhibitor project, biophysical, thermal shift, single point | Fibroblast growth factor 22 (Homo sapiens), Q9HCT0 | recombinant FGF22 thermal shift, SYPRO orange fluorescence; percent of sucrose octasulfate shift, DMSO zero | activity (Tm shift, normalised), % at 9.99 µM | 340,000 tested, 1.5% active;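 active = mean Tm shift, scaled 0 neutral to 100 positive control, at about 1.3% or above, every replicate too, limit read from the data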
An asterisk follows results filed as active; i = inactive; x = not tested or not shown. Sampled rows, rich in hits. Any-hit rate of the full collection: about 3.8%.

SMILES	proKLK7 act	Ecoli rRNA inh	ADAM10 inh	ADAM17 inh	FGF22 binding
O=C1Nc2ccccc2Nc2ccccc21	0	6	-2	0	0
O=c1[nH]c2ccccc2nc1/C=C/c1ccc(F)cc1	-6	11	-123	-47	43*
Cc1nnsc1Sc1ccccc1	0	12	-3	-2	43*
Cn1c(=O)c2cc(NC(=O)CCc3ccccc3)ccc2n1Cc1cccc(C(F)(F)F)c1	-9	-1	i	-337	0
C[C@@H]1CN([C@H](C)CO)S(=O)(=O)c2ccc(C#Cc3cccnc3)cc2O[C@H]1CN(C)C(=O)CN(C)C	x	3	x	x	0
C[C@@H]1CN([C@H](C)CO)C(=O)c2cc(C#CC3CCCC3)cnc2O[C@H]1CN(C)C(=O)Nc1ccccc1	x	-4	x	x	0
CCOc1ncccc1C(=O)N1CCCSC1=Nc1ccc(C(C)=O)cc1	0	2	-3	-1	43*
Clc1ccccc1CNCc1ccncc1	1	11	2	0	43*
O=C1CCCCN1CCC(=O)N1CCCC(N2CCN(c3cccc(Cl)c3)CC2)C1 (centres undefined)	0	1	-8	2	0
Cc1cc(S(=O)(=O)NC2CCCCC2)ccc1OCC(=O)NCC1CCCO1 (centres undefined)	0	6	-3	-3	0
Cc1ccc(CN2CCC(CO)(CC3CCCCO3)CC2)o1 (centres undefined)	0	20	-1	4	0
CC1=C(C(=O)OC2CCCC2)C(c2coc3ccccc3c2=O)C2=C(CC(C)(C)CC2=O)N1 (centres undefined)	0	-22*	7	-1	0
CN(C)/C=C(\C=O)c1ncc(C(F)(F)F)cc1Cl	0	10	-5	-3	43*
C=CCC[C@H](Cc1ccc(F)cc1)C(=O)OC[C@@H](Cc1c[nH]c2ccccc12)NC(=O)[C@@H](CC=C)CC(=O)N[C@H](CO)Cc1ccccc1	0	3	7	5	0
Nc1nc(-c2ccc(Cl)cc2)nnc1-c1ccc(Br)cc1	-1	8	8	-2	44*
Cc1ccc(C)c(NC(=S)N/N=C2\CCc3ccccc32)c1	0	-24*	2	0	0
CCCNC(=O)N1CC2(CCN(S(=O)(=O)c3cccc(OC)c3)CC2)c2c(n(C)c3cc(OC)ccc23)[C@@H]1CO	x	-3	x	x	0
Cc1ccc([C@@H]2C[C@H]3[C@@H](CN2S(=O)(=O)c2ccc(Cl)cc2)C(=O)C[C@@H](c2cccc4ccccc24)N3S(=O)(=O)c2ccc(C)cc2)cc1	0	20	-13	2	0
Cc1cc(NC(=O)c2ccc3c(c2)C(=O)N(Cc2ccccc2)C3=O)no1	0	15	-9	-4	0
Nc1nc(N)c2c(n1)CN(Cc1ccc(Cl)cc1)C2	-22	11	-84	-19	43*
Cc1cc(C)nc(N/N=C/C(Cl)=C/c2ccccc2)n1	x	-26*	x	x	0
CCOc1ccc(C2C=C(c3ccc(F)cc3)Nc3ncnn32)cc1 (centres undefined)	-2	x	-350	-76	x
C[C@H](CO)N1C[C@H](C)[C@H](CN(C)C(=O)Nc2ccc(F)cc2)Oc2ncc(C#Cc3cccc(F)c3)cc2C1=O	x	-3	x	x	x
Cc1nn2c(SCC(=O)c3cccs3)cc(C(C)(C)C)nc2c1-c1ccccc1	-1	-30*	3	1	0
O=C(CCc1nnc(Cc2cccc(C(F)(F)F)c2)o1)NCC(F)(F)F	1	20	0	-1	0
CNC(=O)c1ccsc1NC(=O)CCS(=O)(=O)c1ccccc1	1	4	-4	1	43*
CCOC(=O)CSc1ccc2ccccc2n1	0	-11	-5	-2	43*
C[C@@H]1CCCCO[C@@H](CN(C)C(=O)CCCN(C)C)[C@H](C)CN([C@@H](C)CO)C(=O)c2cc(NC(=O)c3ccncc3)ccc2O1	x	2	x	x	0
CC1CCCC(NC(=O)COC(=O)C2=COCCO2)C1C (centres undefined)	0	0	3	-1	44*
